# Source: PubChem
# TIM10 inh = TIM10 yeast growth inhibition; S. cerevisiae TIM10 strain growth, BacTiter-Glo luminescence, 24 h; inhibition, % at 10 µM; 1.4% of 330,000 active;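 active means inhibition of 40% or more at the single tested concentration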;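 further: wild-type TIM10 isogenic control strain grown at permissive 25 °C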
# PfHsp90 set2 = growth inhibition of yeast expressing Plasmodium Hsp90; AID 504621; S. cerevisiae expressing PfHsp90, BacTiter-Glo ATP, 48 h; yeast lacking PDR1 and PDR3 efflux regulators; 0.32% of 310,000 active; inhibition, % at 9.4 µM;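 active means every replicate shows inhibition above about 80%, whatever the replicate mean, limit read from the data; inconclusive means mean inhibition reaches the set limit but some replicate falls short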;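 further: 0% = DMSO neutral controls and 100% = 20 µM radicicol positive controls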
# SKKanGAS inh = SKKanGAS growth inhibition; 1.3% of 300,000 active; S. pyogenes SKKanGAS, kanamycin growth, BacTiter-Glo, 6 h; AID 1662; inhibition, % at 7.5 µM;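 active means mean replicate score, as percent of positive control median, at least 50; inconclusive means mean below 50 but one replicate at or above 50; inactive means mean and every replicate below 50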;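 further: strain carries kanamycin resistance gene driven by streptokinase promoter and grows in 40 µg/ml kanamycin; loss of luminescence reflects streptokinase promoter inhibition or plain growth inhibition; 0% = median of DMSO wells and 100% = positive control at its reference dose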
# tim10-1 inh = inhibits growth of tim10-1 mutant yeast; S. cerevisiae tim10-1 ts strain growth, BacTiter-Glo, 24 h; 2.2% of 330,000 active; inhibition, % at 20 µM; AID 463190;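 active means inhibition of at least 40%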;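 further: mutant grown at 25 °C; 0% = DMSO wells with yeast and 100% = wells holding no yeast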
# tim23-1 inh = growth inhibitors of tim23-1 mutant yeast. S. cerevisiae tim23-1 growth, BacTiter-Glo luminescence, 24 h. inhibition, % at 20 µM. 1.3% of 330,000 active;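 active means growth inhibition of the mutant yeast at or above 50%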;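 further: temperature-sensitive mutant grown at 25 °C; plate controls were DMSO-treated mutant yeast for no effect and medium wells lacking yeast for full effect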
# Calb FLC = C. albicans growth modulation with fluconazole. C. albicans CaCi-2 (fluconazole-resistant clinical isolate) + fluconazole, Alamar Blue growth, 48 h. growth inhibition, % (test concentration not listed). 0.57% of 300,000 active. AID 1979;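 active means growth inhibition above about 58% in most replicates, limit read from the data, passing the limit was not always enough; inconclusive means exactly half the replicates above a set limit; inactive means most replicates below a set limit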;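 further: all wells also contain fluconazole at 8 µg/ml as a sub-toxic cotreatment; 0% = median of DMSO wells and 100% = median of geldanamycin control wells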
# * hit, by the source's call; ? = inconclusive; / = no result given. Rows were chosen to be rich in hits. Some 4.7% of all compounds tested hit in one or more screens of this group.
SMILES,TIM10 inh,PfHsp90 set2,SKKanGAS inh,tim10-1 inh,tim23-1 inh,Calb FLC
CC(C)n1c(/C=C/[C@H](O)C[C@H](O)CC(=O)O)c(-c2ccc(F)cc2)c2ccccc21,5.7,-17.9,/,-2.0,20.4,/
N#Cc1nc(-c2cccs2)oc1NCCN1CCOCC1,-3.2,/,1.1,9.6,-2.2,13.3
Cn1cccc1C(=O)Nc1nc(-c2ccccn2)cs1,4.5,-28.3,81.4*,0.8,23.0,?
CC(C)C1N(C(=O)N2CCOCC2)CCN1S(=O)(=O)c1ccccc1 (stereo unspecified),11.1,18.2,-4.5,-5.4,-1.6,-2.3
CC12CCC(C(=O)C1)C1(C)CCCC(=O)C21 (stereo unspecified),/,10.1,/,/,/,/
Cn1cc(/C=C/c2cc[n+](C)cc2)c2cc(F)ccc21,/,3.4,7.5,/,/,?
Cc1ccc(O)c(C(=O)CC(=O)c2ccc(Cl)cc2)c1,/,-39.9,96.4*,/,/,-15.5
CC(C)CCNC(=O)CCc1nnc(COc2ccccc2)o1,/,27.1,-18.0,/,/,-9.1
O=c1c2ccccc2oc2cc(-c3ccc4[nH]ccc4c3)ccc12,18.5,15.9,57.2*,26.3,35.3,-14.8
COCCCN1C(=O)C(=O)/C(=C(/O)c2ccc(OCC(C)C)cc2C)C1c1cccnc1 (stereo unspecified),-1.5,10.3,-14.9,-12.9,7.9,105.9*
O=CN(Cc1nc2ccccc2[nH]1)c1ccc(C(=O)O)cc1,/,-1.4,/,/,/,/
C=CCN(C)CC/C=C1\c2ccccc2CSc2ccccc21,9.5,28.9,2.2,38.2,18.3,-0.9
Cn1c(CSCc2ccc(F)cc2)nnc1SCC(=O)Nc1cccc(C(=O)O)c1,-12.0,16.9,-11.8,-1.2,3.5,1.3
O=[N+]([O-])c1cc(Cl)cc(/C=N/NC(=S)Nc2ccc(S(=O)(=O)N3CCOCC3)cc2)c1O,6.2,22.4,93.8*,26.2,17.0,108.6*
COc1ccc2[nH]c3c(c2c1)CCNC3(C)CCc1ccc(Cl)nc1 (stereo unspecified),1.7,8.4,-2.5,4.9,-14.7,-3.3
Cc1cc(C)c2nc(NNC(=O)c3ccc(S(=O)(=O)N4CCc5ccccc5C4)cc3)sc2c1,-23.3,45.3,77.6*,-27.2,7.8,0.1
Cn1c(N)c(C(=O)COC(=O)CNC(=O)c2ccccc2F)c(=O)n(C)c1=O,-0.8,/,/,-15.2,-7.7,/
COC(=O)[C@]1(Cc2ccccc2)N[C@H](c2ccc(-c3cc(C(C)=O)cs3)cc2)[C@@H]2C(=O)N(C)C(=O)[C@@H]21,12.6,-5.1,13.9,12.2,7.6,8.2
CC(C)[C@@H](NC(=O)C1CCC(CNC(=O)[C@H](Cc2ccccc2)NC(=O)OC(C)(C)C)CC1)C(=O)O (stereo partly specified),/,13.6,0.8,/,/,-2.7
O=C(Nc1nc2c(Cl)cccc2s1)c1ccc(Br)o1,8.0,-9.7,1.7,15.3,8.7,54.1*
CC1=CC2C(C(O)CC3(C)C2CC(C)C32OCOC23COCO3)C2(C)C/C(=C\O)C(=O)C=C12 (stereo unspecified),/,110.4*,/,/,/,/
Cc1cc2n(n1)SC(Nc1ccc(F)cc1)N2 (stereo unspecified),15.2,2.5,-4.5,10.9,5.6,-14.3
COCCOC(=O)c1c(C)nc(SCC(=O)Nc2ccc(C)cc2)c(C#N)c1-c1ccco1,8.5,22.4,67.2*,5.0,5.2,-1.8
CCOC(=O)C1CCN(C(=O)c2ccc3c(=O)n4nc(Nc5cc(C)ccc5C)sc4nc3c2)CC1,12.3,-15.5,49.5*,25.0,19.7,88.5*
O=C(CC1SC(=Nc2ccccc2)N(CCc2c[nH]c3ccccc23)C1=O)Nc1ccccc1F (stereo unspecified),3.2,-3.2,85.8*,9.8,9.5,12.3
SMILES,TIM10 inh,PfHsp90 set2,SKKanGAS inh,tim10-1 inh,tim23-1 inh,Calb FLC
Cc1sc(NC(=O)CN(C(=O)c2ccccc2F)C2CCCC2)c(C(N)=O)c1C,7.7,6.7,4.5,9.0,10.6,8.5
Cc1ccc(N2NC3(CCN(C(N)=O)CC3)NC2=O)cc1,-52.0,/,3.5,-29.0,2.9,106.1*
CCOCCCn1c(SCc2ccccc2)nnc1-c1ccncc1,10.2,16.4,-5.5,7.7,15.4,3.1
CCc1ccccc1NS(=O)(=O)c1ccc(SC)cc1,-2.9,-25.3,-0.1,24.7,5.7,4.7
O=C(NCCCN1CCCC1=O)c1cccc(S(=O)(=O)Nc2ccc(Br)cc2)c1,3.3,6.4,-1.6,20.1,-1.2,1.4
Cc1ccc(C(=O)NCc2ccco2)cc1S(=O)(=O)Nc1cccc(Cl)c1,-0.6,12.2,0.4,12.1,7.9,113.1*
O=C(O)c1ccc(N/N=C/c2ccc(-c3ccccc3)cc2)cc1,/,97.6*,28.4,/,/,35.1
COc1ccccc1CNCCS(=O)(=O)NCc1ccccc1,/,-22.3,/,/,/,/
CC(C)(C)CC(=O)Nc1nnc(C(F)(F)F)s1,-8.2,1.9,5.8,5.6,5.0,81.5*
Cc1ccc(C(=O)NC(=S)NNC(=O)COc2ccc([N+](=O)[O-])cc2)cc1,24.2,-15.0,82.0*,0.3,-4.8,16.0
S=c1[nH]cnc2scc(-c3ccc(Cl)cc3)c12,-23.7,/,76.1*,7.0,-9.1,0.7
O=C(Oc1c(CN2CCOCC2)cc(Cl)c2cccnc12)c1ccc(F)cc1,37.9,/,18.6,38.0,39.0,95.9*
CCN(Cc1nc2cc(Cl)ccc2c(=O)[nH]1)C(=O)c1cccc(OCc2c(C)noc2C)c1,7.4,3.9,/,11.5,14.8,/
CC(C)c1ccc(-n2cccc2/C=C2/C(=N)N3C=CSC3=NC2=O)cc1,11.7,-8.8,94.1*,32.2,-6.9,-2.4
COc1ccc(CCNC(=O)CC(Cc2ccc(C)cc2)C(=O)O)cc1OC (stereo unspecified),15.8,5.1,-4.7,-7.5,-1.5,1.2
O=c1cc(N2CCCCC2)c(-c2ccccc2)nn1Cc1ccc(Cl)cc1,9.5,2.1,94.2*,20.0,40.3,-28.6
O=C(NNC(=O)c1cc(-c2ccc(Cl)cc2)nc2ccccc12)c1csc(N2CCOCC2)n1,5.8,/,59.7*,14.8,19.1,82.4*
COc1ccc(CC(=O)OCC(=O)NCc2ccc(C)cc2)cc1OC,4.4,-9.9,/,9.1,20.4,/
O=C(Cn1sc2ccccc2c1=O)NC12CC3CC(CC(C3)C1)C2,25.7,/,88.6*,33.4,18.8,-43.4
COc1ccc(-c2cc(C(=O)OCC(=O)N(C)C)c3ccccc3n2)cc1,19.0,-0.6,-4.8,17.6,29.7,-2.9
CCn1cc(C(=O)O)c(=O)c2cc(F)c(N/N=C/c3ccccc3[N+](=O)[O-])cc21,1.8,-8.4,79.4*,12.3,-24.1,-18.7
CCOC(=O)c1cc2c(=O)n3ccccc3nc2n(CCOC)c1=NC(=O)C(C)(C)C,1.2,-3.8,-1.2,16.9,8.6,-2.8
Cc1cccc2sc(NNC(=O)c3cc(-c4cccs4)nc4ccccc34)nc12,-29.4,-98.5,87.7*,36.3,32.5,84.9*
Cc1ccc(S(=O)(=O)N(C)C)cc1NC(=O)COC(=O)Cc1ccsc1,13.0,-2.7,-13.0,6.3,16.0,3.4
